Compound activity as filed in PubChem BioAssay.
ATXN2 expr inh: reduces ATXN2 reporter expression in HEK-293 cells; HEK-293 ATXN2-luciferase reporter, luminescence, 24 h; Potency, µM (highest dose often 57 µM), most hits filed as inhibitors; actives 0.72% (n = 360,000); AID 1745845; further: nearly all actives have a fitted effect of over 55% in size
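qHTS (up to 57 uM final) was run with 24 h compound exposure of reporter cells at 37 °C. Each well was multiplexed: SteadyGlo luminescence measured ATXN2-luciferase expression after a fluorogenic Gly-Phe-AFC viability readout (25 uM final).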
TGFb SMAD3 inh: blocks TGF-b signaling; Potency, µM (doses to about 46.1 µM), actives largely listed as inhibitors; HepG2 CAGA-GFP TGF-b/SMAD3 reporter, GFP fluorescence, 18 h; TGF-beta stimulated, 500 pg/mL final; actives 1.2% (n = 410,000); AID 588855; further: nearly all actives have a fitted effect of over 65% in size
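Using HEPG2 CAGA-GFP reporter cells at 1000 cells/well, we pinned test compounds, stimulated with recombinant TGF-beta (500 pg/mL final) and measured total well GFP after 18 h.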
HepG2 viability: counter-screen for TGF-b inhibitors: cytotoxicity in HepG2 cells. HepG2 CAGA-GFP viability, ATP luminescence, 18 h. Potency, µM (top dose mostly 46.1 µM), usual class: cytotoxic. actives 0.76% (n = 410,000)
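HepG2 CAGA-GFP cells (1000/well, DMEM with 1% FBS) received compound, then TGF-beta at 500 pg/mL final, and were incubated 18 hours at 37 degrees C. Viability was read by CellTiter-Glo luminescence. Media-only wells were set as complete cell-killing and DMSO as no toxicity.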
S2 tox: viability counter-screen for ATXN expression inhibitors; Potency, µM (highest dose often 56.7 µM), usual class: cytotoxic; actives 0.49% (n = 400,000); S2 cells (HEK-293 line with an ATXN2-luciferase reporter) viability, CellTiter-Fluor protease fluorescence, 24 h; further: nearly all actives have a fitted effect of over 40% in size
Numbers stand for hits. Only some compounds are listed: those with a hit (about 2.3% of all), similar ones and a draw of the others. The call rests on the fitted dose curve; in most records, active means well fitted curve in the direction sought with a large enough effect; inconclusive means small, poorly fitted or top-dose-only effect, or another doubt; inactive means no such curve, though single readings can be large; an effect the other way counts as inactive or inconclusive.

`COc1ccccc1OCC(O)CNCc1ccc2c(c1)OCO2` (stereo not drawn) gave ATXN2 expr inh inactive, TGFb SMAD3 inh inactive, HepG2 viability inactive and S2 tox inconclusive.
For CC(=O)OC1CCC2C3CCC4OC(=O)CCC4C3CCC12C (stereo not drawn) the results were ATXN2 expr inh inactive, TGFb SMAD3 inh inactive, HepG2 viability inactive and S2 tox inactive.
`CSc1nc(C2CC2)cc(-c2cccs2)c1C#N` gave ATXN2 expr inh inactive, TGFb SMAD3 inh 5.6µM, HepG2 viability inactive and S2 tox inactive.
Screening CC(/C=N/NC(=O)c1nnn(-c2nonc2N)c1C(C)C)=C\c1ccccc1 returned TGFb SMAD3 inh 15.8µM, HepG2 viability inactive and S2 tox inconclusive.
CN(C)c1ccc(/C=C/c2cncc3ccccc23)cc1 was read as TGFb SMAD3 inh inactive and HepG2 viability inactive.
COc1ccc(C(=O)CN2C(=O)c3ccccc3S2(=O)=O)cc1Br was read as ATXN2 expr inh inconclusive, TGFb SMAD3 inh inactive, HepG2 viability inactive and S2 tox inconclusive.
Screening O=C(c1cscn1)N1CCOc2ccc(CN3CCC(Oc4cccnc4)CC3)cc2C1 returned S2 tox inactive.
CNc1ccc(/C=C2\C=Cc3ccccc32)cc1Cl was read as TGFb SMAD3 inh inconclusive and HepG2 viability inactive.
C[C@@H]1CN([C@@H](C)CO)S(=O)(=O)c2ccc(Br)cc2O[C@H]1CN(C)C(=O)c1cccc(F)c1 was read as ATXN2 expr inh inactive, TGFb SMAD3 inh inactive, HepG2 viability inactive and S2 tox inactive.
CCOc1ccc(OCC)c(NC(=O)c2nnn(CC(=O)Nc3cc(Cl)ccc3OC)c2N)c1 was read as ATXN2 expr inh inconclusive, TGFb SMAD3 inh inconclusive, HepG2 viability inactive and S2 tox 10µM.
O=C(O)CCCn1c(O)c(C=C2N=c3ccccc3=N2)sc1=S was read as ATXN2 expr inh inactive, TGFb SMAD3 inh inactive, HepG2 viability inactive and S2 tox inconclusive.
Screening CCOc1cc(CNC(C)(C)CO)cc(Br)c1OCc1ccc(Cl)cc1Cl returned ATXN2 expr inh inconclusive, TGFb SMAD3 inh inconclusive and HepG2 viability 13µM.
For Cc1ccccc1NC1=C/C(=N\S(=O)(=O)c2cccs2)c2ccccc2C1=O the results were ATXN2 expr inh 7.94µM, TGFb SMAD3 inh inconclusive, HepG2 viability 3.16µM and S2 tox 6.31µM.
For CN(C)CCCNc1cc(N2CCN(C3CCCCC3)CC2)c2noc3c2c1C(=O)c1ccccc1-3 the results were TGFb SMAD3 inh inactive and HepG2 viability 16µM.
Screening COC(=O)CN1C(=O)[C@@H]2[C@H](C1=O)[C@@H]1CC(C(=O)OC)=C[C@@H](C(=O)OC)C3C1=C(C(=O)C31CCCCC1)[C@@H]2C (stereo partly drawn) returned TGFb SMAD3 inh inactive and HepG2 viability inactive.
For CC1=C(C#N)C(C)(C)C(C#N)=C(C)N1 the results were TGFb SMAD3 inh inactive, HepG2 viability 1.1µM and S2 tox inactive.
Clc1nc(NCc2ccco2)c2[nH]cnc2n1 was read as TGFb SMAD3 inh inactive and HepG2 viability inactive.
`O=C1c2ccccc2C(=O)N1c1ccc(S(=O)(=O)N2CCOCC2)cc1` gave TGFb SMAD3 inh inactive and HepG2 viability inactive.
Screening CC(=O)N1CCC[C@H]1C(=O)NCC1Cc2cc(C)cc(-c3ccc(Cl)cc3)c2O1 (stereo partly drawn) returned S2 tox inactive.
Screening O=C(COC(=O)c1ccc([N+](=O)[O-])o1)NCc1ccccc1 returned ATXN2 expr inh inactive, TGFb SMAD3 inh inconclusive, HepG2 viability inactive and S2 tox inactive.
CS(=O)(=O)c1sc(C#N)c2c1C(=O)CC(c1ccccc1)C2 (stereo not drawn) was read as ATXN2 expr inh 5µM, TGFb SMAD3 inh inconclusive, HepG2 viability inactive and S2 tox 6.3µM.
CCCNC(=O)CS(=O)(=O)Cc1nc(-c2ccccc2C)oc1C was read as ATXN2 expr inh inactive, TGFb SMAD3 inh inactive, HepG2 viability inactive and S2 tox inconclusive.
Screening CCNS(=O)(=O)c1ccc(NC(=S)NCc2ccco2)cc1 returned ATXN2 expr inh inactive, TGFb SMAD3 inh inactive, HepG2 viability inactive and S2 tox inactive.
COC(=O)c1ccc(Cl)cc1NC(=O)N1CC=C(c2c[nH]c3ccccc23)CC1 was read as TGFb SMAD3 inh inactive and HepG2 viability inactive.
`CCC(=O)NC(c1cccs1)c1ccc2cccnc2c1O` (stereo not drawn) gave TGFb SMAD3 inh 1µM, HepG2 viability inactive and S2 tox inconclusive.
`O=c1c(Cl)cc(Cl)nn1-c1ccccc1` gave ATXN2 expr inh inconclusive, TGFb SMAD3 inh inconclusive and HepG2 viability 18µM.
For Cc1cc(C(=O)N/N=C/c2ccc([N+](=O)[O-])s2)c2ccccc2n1 the results were ATXN2 expr inh inconclusive, TGFb SMAD3 inh 10µM, HepG2 viability inactive and S2 tox inconclusive.
For CC(C)(C)c1ccc(-c2cn(-c3ccc(Br)cc3)c3[n+]2CCCS3)cc1 the results were ATXN2 expr inh inactive, TGFb SMAD3 inh 10µM, HepG2 viability inactive and S2 tox inactive.
Screening COc1ccc(/C=C(/C(=O)c2cccs2)N2C=CC=CC2=C(C#N)C#N)cc1 returned TGFb SMAD3 inh inconclusive, HepG2 viability 11µM and S2 tox inconclusive.
`CC1(C)CC1C(=O)Nc1ccc([N+](=O)[O-])cc1Br` (stereo not drawn) gave ATXN2 expr inh inactive, TGFb SMAD3 inh inactive, HepG2 viability inactive and S2 tox inactive.
CCOC(=O)c1nnc(-c2ccc(C)cc2)nc1Sc1ccccc1Cl was read as ATXN2 expr inh inconclusive, TGFb SMAD3 inh inconclusive, HepG2 viability inactive and S2 tox inconclusive.
`Cc1ccc(Cl)cc1NS(=O)(=O)c1ccc2oc(=O)c3ncn(C)c3c2c1` gave TGFb SMAD3 inh 16µM and HepG2 viability 10µM.
For Oc1ccc(N=Cc2ccc(-c3cccs3)s2)cc1 the results were ATXN2 expr inh inconclusive, TGFb SMAD3 inh 11.2µM, HepG2 viability 7.94µM and S2 tox inactive.
`C[C@H](CCC(=O)O)[C@H]1CC[C@H]2[C@H]3[C@@H](CC[C@]12C)[C@@]1(C)CC[C@@H](O)C[C@H]1C[C@@H]3O` gave ATXN2 expr inh inactive.
COc1nc(C#N)nc(N2CCCCC2)n1 was read as TGFb SMAD3 inh inactive and HepG2 viability inactive.
CN1CCN(c2ccc(C(CC(N)=O)NC(=O)Cc3ccc(Br)cc3)cc2[N+](=O)[O-])CC1 (stereo not drawn) was read as ATXN2 expr inh inactive, TGFb SMAD3 inh inactive, HepG2 viability 0.32µM and S2 tox inactive.
For CCCC[n+]1c(/C=C/c2ccc(N(C)C)cc2)sc2ccccc21 the results were TGFb SMAD3 inh inconclusive and HepG2 viability inactive.
CN1CCN(C(=O)C2=C[C@@H](c3ccc(C(F)(F)F)cc3)C[C@@H](OCc3ccc(CO)cc3)O2)CC1 was read as ATXN2 expr inh inactive, TGFb SMAD3 inh inactive, HepG2 viability inactive and S2 tox inactive.
COc1ccc(C(=O)C2CCN(C(=S)NCCc3ccc(OC)c(OC)c3)CC2)cc1 was read as ATXN2 expr inh inconclusive, TGFb SMAD3 inh inconclusive, HepG2 viability inactive and S2 tox inconclusive.
